This is an account of results in PubChem BioAssay (NCATS).

SMILES strings stand for the structures. Records with an inconclusive call do not appear. Active and inactive are the calls of the source. Calls follow the shape of the dose curve; as a rule, active = well fitted activation curve with a large enough effect; inconclusive = small, poorly fitted or top-dose-only effect; inactive = flat fitted curve, though single readings scatter.

The nature of this experiment: Cellular Toxicity (caspase-3) H-4-II-E (AID 663).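 Also: cells exposed to compound for 16 hr before readout.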 The note with it: H-4-II-E rat hepatoma, scaled: DMSO 0%, 100 µM tamoxifen 100%; series mostly up to 92.2 µM. From the text:
NIH Chemical Genomics Center [NCGC]
NIH Molecular Libraries Screening Centers Network [MLSCN]
National Institutes of Environmental Health Sciences [NIEHS]
National Toxicology Program [NTP]
We have developed a 1536-well cell-based assay for quantitative high throughput screening (qHTS) against a number of cell lines to determine in vitro caspase 3/7 of small molecules. This particular assay uses the H-4-II-E cell line which is derived from rat hepatoma.
NCGC Assay Protocol Summary:
The Caspase-Glo 3/7 assay (Promega) is a homogeneous method to measure caspase-3 and caspase-7 activities in cultured cells. The quantitation of caspase 3/7 activity is based on the cleavage of a peptide-aminoluciferin substrate. After caspase cleaves the substrate the free aminoluciferin is liberated and serves as the substrate of luciferase, which generates the light. The luminescent signal is proportional to amount of caspase 3/7 activity present.
Using the Caspase-Glo 3/7 assay, the amount of caspase 3/7 activity was measured in the H-4-II-E cell line with complete culture medium following compound treatment for 16 hours. The assay was performed in opaque white 1536-well plates. In the screen, tamoxifen and doxorubicin were used as positive controls. Library compounds were measured for their ability to cause the activation of caspase 3/7 in the cell line, as reflected by an increase in luminescence signal, in a concentration-dependent manner. Data were normalized to the controls for basal activity (DMSO only) and 100% stimulation (100 uM tamoxifen). AC50 values were determined from concentration-response data modeled with the standard Hill equation.
qHTS protocol for caspase 3/7 assay in H-4-II-E cells
[Step] [Parameter] [Value] [Description]
1. Reagent; 5 uL; 1500 H-4-II-E cells/well
2. Time; 5 hr; 37 °C incubation
4. Controls; 23 nL; Tamoxifen 0.23 uM to 100 uM & Doxorubicin 7.0 pM to 100 uM
5. Time; 16 hr; 37 °C incubation
6. Reagent; 5 uL; Caspase-Glo 3/7 reagent
7. Time; 20 min; Room Temperature
8. Detection; Luminescence; Viewlux plate reader
Keywords: caspase 3/7, apoptosis, H-4-II-E cell line, luminescence, NTPHTS, NTPHTS_NCGC, NIEHS, EPA, DSSTox, MLSMR, MLSCN, NIH Roadmap, qHTS, NCGC
Regarding `COc1ccc(CN(CCN(C)C)c2ccccn2)cc1`, the result was inactive.
As for `CN=C(NC#N)NCCSCc1nc[nH]c1C`, the entry is “inactive”.
As for `CCCCNC(=O)NS(=O)(=O)c1ccc(C)cc1`, the entry is “inactive”; as for `NC(=Nc1ccccc1)Nc1ccccc1`, “inactive”.
Consider `CCCCOCCOCCOCc1cc2c(cc1CCC)OCO2`, for which the molecule was classed as inactive.
The entry for `NC(=O)N1c2ccccc2C=Cc2ccccc21` is “inactive”; for `COc1cc(Cc2cnc(N)nc2N)cc(OC)c1OC` it is “inactive”; for `Nc1nc(N)c2nc(-c3ccccc3)c(N)nc2n1` it is “inactive”.
As for `O=c1[nH]c(=O)n([C@H]2C[C@H](O)[C@@H](CO)O2)cc1Br`, the entry is “inactive”.
As for `Nc1ncn([C@@H]2O[C@H](CO)[C@@H](O)[C@H]2O)c(=O)n1`, the entry is “inactive”.
